Laboratory results reported in PubChem BioAssay AID504727 (Broad Institute, 2011).
Values without a mark were called inactive. Active and inactive are the calls of the source.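 Rule for the calls: active = fitted half-maximal concentration AC50 at or below ten times the highest valid tested dose, with signal falling as DNA is displaced (actives reach about 34 µM in these data); inconclusive = flat fit at moderate signal loss, or poor fit quality; inactive = the rest, including signal rising instead of falling.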

Assay: acridine orange-DNA binding displacement – biochemical, fluorescence polarization, cherry-picked samples, set 2, artefact control for KSHV LANA DNA-binding inhibitor project, dose response (AID 504727);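 for activity change, negative = DNA displacement: 0% = median of neutral control wells and -100% = mitoxantrone positive control wells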
Conditions: series mostly up to 35 µM; activity change, negative = DNA displacement: at the top concentration

Compound | activity change, negative = DNA displacement [%] | AC50
CCOC(=O)C1(Cc2cccc(F)c2)CCN(Cc2c(C)nn(CC)c2C)CC1 | -0.455 | –
CCn1c(-c2ccc([N+](=O)[O-])cc2)n[nH]c1=S | -3.7 | –
COc1cc2c(cc1OC)-c1cc3ccc4c(c3c[n+]1CC2)OCO4 | – | 32.2 µM (active)
CCN(C(=O)COC(=O)c1ccc([N+](=O)[O-])o1)C1CCCCC1 | 0.36 | –
COc1ccc(OC)c(-c2c3cc(O)c(=O)cc-3oc3cc(O)c(O)cc23)c1 | – | 1.62 µM (active)
CCCc1nc(SC)[nH]c(=O)c1C | 0.206 | –
CCOC(=O)C(C)(C)N(Cc1ccccc1C)S(=O)(=O)c1ccc(Cl)c([N+](=O)[O-])c1 | 3.3 | –
NS(=O)(=O)c1ccc(N=Nc2c[nH]c(=O)c(O)c2)cc1 | – | 15.8 µM (active)
O=S(=O)(O)c1cc(O)c2cc(Nc3ccccc3)ccc2c1 | 6.99 | –
Cc1cc(NC(=O)CSc2nnc(COc3cccc(C)c3C)n2C)no1 | 5.58 | –
Cc1ccc(S(=O)(=O)/N=C2/C=C(Sc3ncn[nH]3)C(=O)c3ccccc32)cc1 | -0.37 | –
CC(C)CCN1C(=O)c2cccc3c(N)ccc(c23)C1=O | – | 7.39 µM (active)
CCCCn1c(=O)[nH]c2nc3cc(N)ccc3nc2c1=O | – | 3.75 µM (active)
CCCc1cc(C(=O)Nc2ccc(C(=O)c3ccc(C)cc3)cc2)n(C)n1 | 5.64 | –
Cc1cc(C)c2c(c1)NC(C(=O)O)C1CC=CC21 (configuration not stated) | -1.24 | –
CCC(=O)Nc1cccc(C(=O)/C=C/c2ccccc2)c1 | 3.15 | –
O=C(O)c1cccc(-n2cccc2/C=C2/NC(=O)N(c3ccc(Cl)cc3)C2=O)c1 | 9.15 | –
